This is an account of results in PubChem BioAssay (NCATS).

The nature of the assay: qHTS Assay for Lipid Storage Modulators (AID 1519). For activity change, negative = inhibition: % is set by controls: 0 for no effect and ±100 for the full control effect. Particulars: Drosophila S3 cells, BODIPY lipid droplet/cell ratio, laser cytometry, cells loaded with oleic acid. The source says:
NIH Molecular Libraries Probe Production Centers Network [MLPCN]
NIH Chemical Genomics Center [NCGC]
Assay Submitter (PI): Beller, Mathias; Max-Planck-Institut fur Biophysikalische Chemie
NCGC Assay Overview: Storing lipids as a reservoir for energy or the anabolism of elementary metabolites is a common feature of probably all cells and is conserved from bacteria to humans. The universal cellular lipid storage organelle is the so-called lipid storage droplet (LD). Although ubiquitous, LDs share a simple structure composed of a hydrophobic core that harbors the storage lipids, which is shielded by a droplet-specific phospholipid monolayer to which proteins are attached. The current model of LD biogenesis involves an incorporation of the lipid core into the membrane leaflets of the endoplasmic reticulum (ER) followed by a subsequent budding-like maturation of a LD, which ultimately pinches off. Once released, LD volume can increase by localized lipogenesis or fusion of existing droplets. Storage lipids are re-mobilized enzymatically by lipase activity. Lipase regulation in the adipocyte is heavily studied and involves multiple components including catecholamine signaling, the LD-associated proteins Perilipin and comparative gene identification-58 (CGI-58) and at least two lipases named hormone sensitive lipase (HSL) and adipocyte triglyceride lipase (ATGL). LD regulation outside of the adipocyte is poorly understood and only few components are known. However, there is an urgent need to learn more about ectopic fat depots as mislocalized storage of lipids, for example in the liver or muscle, is an eminent health problem associated with insulin resistance or the metabolic syndrome. We developed a laser-scanning cytometer assay to enable 1,536-well screening and combined the results of the small molecules screen with an RNAi database based on lipid storage.
NCGC Assay Protocol Summary:
We dispensed 4 uL of cells at 1.25 x 10^6 cells/mL into LoBase Aurora COC 1,536-well plates (black walled, clear bottom) with a bottle-valve solenoid-based dispenser (Aurora) to obtain 5,000 cells/well. Triacsin C (Sigma-Aldrich T-4540), an inhibitor of long-chain fatty acyl CoA synthetase that blocks synthesis of triglycerides, was used as a positive control for lipid under-storage. A total of 23 nL of compound solution of different concentrations were transferred to the assay plates using a Kalypsys pin tool equipped with a 1,536-pin array containing 10-nL slotted pins (FP1S10, 0.457-mm diameter, 50.8 mm long; V&P Scientific). One microliter of oleic acid (400 uM) was added, and the plate was lidded with stainless steel rubber gasket lined lids containing pinholes. […] Fluorescence was detected by excitation of the fluorophores with a 488-nm laser on an Acumen Explorer (TTP Lab Tech). The total intensity in channel 1 (500-530 nm) reflected lipid droplet accumulation. […] The ratio of the total intensity in PMT channel 1 over total intensity of channel 3 was also calculated. Percent activity was computed relative to an internal control (100% inhibited lipid droplet deposition due to the presence of 20 uM Triacsin C), which was added to 32 wells/plate.
On the technique in general: qHTS replaces the single test concentration by a dilution series.

Where [1] appears, read: measured here: cell count channel max response.
Where [2] appears, read: measured here: lipid channel max response.

Values joined by “and” are separate entries in the source; they are usually repeats but may differ in a detail not shown here. Identical values can stand only once. Records with an inconclusive call do not appear. Active and inactive are the calls of the source. Calls come from the whole dose curve.

With `Fc1ccc(C(OCCN2CCN(CCCc3ccccc3)CC2)c2ccc(F)cc2)cc1`, the activity change, negative = inhibition (at 25.7 µM (top of the series)) is -2.3% (inactive). In addition, the max response is, setting by setting: under setting [1], -18.7%; under setting [2], -16.6%.
In the case of `O=c1[nH]c2ccccc2n1CCCN1CCC(n2c(=O)[nH]c3cc(Cl)ccc32)CC1`, the activity change, negative = inhibition (at 25.7 µM (top of the series)) was 0.586% (inactive); the activity change, negative = inhibition (at 57.5 µM (top of the series)) is 4.6% (inactive) and -5.66% (inactive). Moreover, the max response reads like this: under setting [1], 2.1% and 12.4% and -15.6%; under setting [2], 4.47% and 17.4% and -21%.
Take `Cc1cccc(C)c1NC1=NCCCS1`: the activity change, negative = inhibition was 0.794% (inactive) (at 25.7 µM (top of the series)) and 0.68% (inactive) (at 57.5 µM (top of the series)). Moreover, the max response is 4% and -18.4% under setting [1]; 4.95% and -18.3% under setting [2].
On to `Clc1ccc(COC(Cn2ccnc2)c2ccc(Cl)cc2Cl)cc1` (stereo unspecified), for which the activity change, negative = inhibition (at 57.5 µM (top of the series)) is -5.83% (inactive). The max response is, setting by setting: under setting [1], -16.9%; under setting [2], -20.8%.
The matching figures for `c1ccc(C2CC2)c(OCC2=NCCN2)c1`: 8.25% (inactive), 15.2% and 26.1%.
In the same order, the values of `CC(C)=CC1C(C(=O)OCc2cccc(Oc3ccccc3)c2)C1(C)C` (stereo unspecified) are 8.71% (inactive), 10.5% and 23.2%.
The matching figures for `CN1C[C@H](CNC(=O)OCc2ccccc2)C[C@@H]2c3cccc4c3c(cn4C)C[C@H]21`: 1.3% (inactive), -34% and -33%.
In the case of `Cc1ncc(CNC(=O)N(CCCl)N=O)c(N)n1`, where the note is “at 57.5 µM (top of the series)”, the activity change, negative = inhibition is 4.94% (inactive). Besides, the max response runs as follows: under setting [1], 9.89%; under setting [2], 18%.
In the same order, the values of `CC[N+]1(C)CCCC(OC(=O)C(O)(c2ccccc2)c2ccccc2)C1` (stereo unspecified) are 8.59% (inactive), 5.8% and 23.3%.
With `NCCc1cc(O)c(O)cc1O`, the activity change, negative = inhibition (at 57.5 µM (top of the series)) was 7.71% (inactive). Moreover, the max response under setting [1] stood at 5.57% and the max response under setting [2] was determined as 16.6%.
Turning to `Cc1ccc(S(=O)(=O)N[C@@H](CCCCN)C(=O)CCl)cc1`, the activity change, negative = inhibition (at 57.5 µM (top of the series)) is -0.107% (inactive). In addition, the max response runs as follows: under setting [1], 1.11%; under setting [2], 0.09%.
In the same order, the values of `CCC1(C2=NCCN2)Cc2ccccc2O1` (stereo unspecified) are -1.14% (inactive), -3.38% and -2.07%.
The matching figures for `CC(CCc1ccccc1)NC(C)C(O)c1ccc(O)cc1` (stereo unspecified): 1.71% (inactive), -1.34% and 0.25%.
